# Measured values taken from paper PMC5540273 (PLoS ONE, 2017).
# Where two headings read alike, the source gives them in different places.
# Tests used:
# [1] = system: LTK; conditions: n = 1
# [2] = system: LYN; conditions: concentration: 1 μM, replicates: in singlicate; n = 1
# [3] = system: T1, LZK; conditions: concentration: 1 μM, replicates: in singlicate; n = 1
# T1 construct: gene MAP3K13
# [4] = system: MAK; conditions: concentration: 1 μM, replicates: in singlicate; n = 1
# [5] = system: MAP3K15; conditions: concentration: 1 μM, replicates: in singlicate; n = 1
# [6] = system: MAP3K1; conditions: concentration: 1 μM, replicates: in singlicate; n = 1
# [7] = system: MAP3K2; conditions: concentration: 1 μM, replicates: in singlicate; n = 1
# [8] = system: MAP3K3; conditions: concentration: 1 μM, replicates: in singlicate; n = 1
# [9] = system: MAP3K4; conditions: concentration: 1 μM, replicates: in singlicate; n = 1
# [10] = system: MAP4K2; conditions: concentration: 1 μM, replicates: in singlicate; n = 1
# [11] = system: MAP4K3; conditions: concentration: 1 μM, replicates: in singlicate; n = 1
# [12] = system: MAP4K4; conditions: concentration: 1 μM, replicates: in singlicate; n = 1
# [13] = system: MAP4K5; conditions: concentration: 1 μM, replicates: in singlicate; n = 1
# [14] = system: MAPKAPK2; conditions: concentration: 1 μM, replicates: in singlicate; n = 1
# [15] = system: MAPKAPK5; conditions: concentration: 1 μM, replicates: in singlicate; n = 1
# [16] = system: MARK1; conditions: concentration: 1 μM, replicates: in singlicate; n = 1
# [17] = system: MARK2; conditions: concentration: 1 μM, replicates: in singlicate; n = 1
# [18] = system: MARK3; conditions: concentration: 1 μM, replicates: in singlicate; n = 1
# [19] = system: MARK4; conditions: concentration: 1 μM, replicates: in singlicate; n = 1
# [20] = system: MAST1; conditions: concentration: 1 μM, replicates: in singlicate; n = 1
# [21] = concentration: 1 μM, replicates: in singlicate
# 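Further: KINOMEscan kinase panel screen.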
structure (smiles),measurement,setting,value
O=C1Cc2cc(Nc3nc(NCc4cccc(S(=O)(=O)C(F)(F)F)c4)ncc3C(F)(F)F)ccc2N1,%Inh,[1]; [21],6%
same,%Inh,[2],0%
same,%Inh,[3],25%
same,%Inh,[4],15%
same,%Inh,[5],21%
same,%Inh,[6],2%
same,%Inh,[7],12%
same,%Inh,[8],0%
same,%Inh,[9],6%
same,%Inh,[10],0%
same,%Inh,[11],13%
same,%Inh,[12],0%
same,%Inh,[13],0%
same,%Inh,[14],4%
same,%Inh,[15],30%
same,%Inh,[16],5%
same,%Inh,[17],0%
same,%Inh,[18],19%
same,%Inh,[19],6%
same,%Inh,[20],0%
O=C(c1ccc(-c2cc(-c3c[nH]nc3-c3ccccn3)ccn2)cc1)N1CCOCC1 [GW812171],%Inh,[1]; [21],4%
same,%Inh,[2],0%
same,%Inh,[3],0%
same,%Inh,[4],0%
same,%Inh,[5],0%
same,%Inh,[6],0%
same,%Inh,[7],22%
same,%Inh,[8],0%
same,%Inh,[9],9%
same,%Inh,[10],0%
same,%Inh,[11],0%
same,%Inh,[12],0%
same,%Inh,[13],0%
same,%Inh,[14],0%
same,%Inh,[15],0%
same,%Inh,[16],5%
same,%Inh,[17],21%
same,%Inh,[18],17%
same,%Inh,[19],11%
same,%Inh,[20],18%
NS(=O)(=O)CCc1cccc(Nc2nccc(-c3c(-c4cccc(NC(=O)c5c(F)cccc5F)c4)nn4ccccc34)n2)c1 [GSK336735],%Inh,[1]; [21],39%
same,%Inh,[2],97.8%
same,%Inh,[3],0%
same,%Inh,[4],22%
same,%Inh,[5],5%
same,%Inh,[6],13%
same,%Inh,[7],88%
same,%Inh,[8],79%
same,%Inh,[9],76%
same,%Inh,[10],0%
same,%Inh,[11],65%
same,%Inh,[12],76%
same,%Inh,[13],95.8%
same,%Inh,[14],23%
same,%Inh,[15],0%
same,%Inh,[16],13%
same,%Inh,[17],0%
same,%Inh,[18],6%
same,%Inh,[19],26%
same,%Inh,[20],0%
O=c1cc(N2CCOCC2)nc2n(Cc3cccc(C(F)(F)F)c3)ccn12 [GSK2297543],%Inh,[1]; [21],16%
same,%Inh,[2],0%
same,%Inh,[3],0%
same,%Inh,[4],31%
same,%Inh,[5],0%
same,%Inh,[6],5%
same,%Inh,[7],10%
same,%Inh,[8],0%
same,%Inh,[9],13%
same,%Inh,[10],0%
same,%Inh,[11],0%
same,%Inh,[12],0%
same,%Inh,[13],0%
same,%Inh,[14],0%
same,%Inh,[15],0%
same,%Inh,[16],1%
same,%Inh,[17],0%
same,%Inh,[18],0%
same,%Inh,[19],12%
same,%Inh,[20],9%
O=c1cc(N2CCOCC2)nc2n(Cc3cccc(Cl)c3Cl)c(C3CC3)nn12 [GSK2358994],%Inh,[1]; 1 µM,0%
same,%Inh,[2],0%
same,%Inh,[3],0%
same,%Inh,[4],0%
same,%Inh,[5],0%
same,%Inh,[6],14%
same,%Inh,[7],0%
same,%Inh,[8],0%
same,%Inh,[9],19%
same,%Inh,[10],11%
same,%Inh,[11],0%
same,%Inh,[12],0%
same,%Inh,[13],0%
same,%Inh,[14],1%
same,%Inh,[15],0%
same,%Inh,[16],0%
same,%Inh,[17],0%
same,%Inh,[18],0%
same,%Inh,[19],4%
same,%Inh,[20],4%
NS(=O)(=O)c1cccc(-c2ccc3ncc(N4CCOCC4)nc3c2)c1 [GSK1535721],%Inh,[1]; [21],8%
same,%Inh,[2],0%
same,%Inh,[3],23%
same,%Inh,[4],8%
same,%Inh,[5],0%
same,%Inh,[6],0%
same,%Inh,[7],0%
same,%Inh,[8],0%
same,%Inh,[9],0%
same,%Inh,[10],4%
same,%Inh,[11],0%
same,%Inh,[12],0%
same,%Inh,[13],0%
same,%Inh,[14],7%
same,%Inh,[15],0%
same,%Inh,[16],0%
same,%Inh,[17],11%
same,%Inh,[18],0%
same,%Inh,[19],0%
same,%Inh,[20],0%
O=C1NC(=O)C(N2CCc3ccccc32)=C1c1cccc(Cl)c1 [SB-408010],%Inh,[1]; [21],5%
same,%Inh,[2],7%
same,%Inh,[3],12%
same,%Inh,[4],37%
same,%Inh,[5],1%
same,%Inh,[6],26%
same,%Inh,[7],0%
same,%Inh,[8],22%
same,%Inh,[9],9%
same,%Inh,[10],0%
same,%Inh,[11],20%
same,%Inh,[12],0%
same,%Inh,[13],0%
same,%Inh,[14],3%
same,%Inh,[15],0%
same,%Inh,[16],4%
same,%Inh,[17],0%
same,%Inh,[18],0%
same,%Inh,[19],0%
same,%Inh,[20],0%
NS(=O)(=O)c1cccc(-c2ccc3nccc(-c4cccc(S(N)(=O)=O)c4)c3c2)c1 [GW867253],%Inh,[1]; [21],0%
same,%Inh,[2],0%
same,%Inh,[3],1%
same,%Inh,[4],0%
same,%Inh,[5],0%
same,%Inh,[6],8%
same,%Inh,[7],15%
same,%Inh,[8],0%
same,%Inh,[9],12%
same,%Inh,[10],9%
same,%Inh,[11],0%
same,%Inh,[12],0%
same,%Inh,[13],0%
same,%Inh,[14],0%
same,%Inh,[15],0%
same,%Inh,[16],7%
same,%Inh,[17],0%
same,%Inh,[18],0%
same,%Inh,[19],25%
same,%Inh,[20],47%
Cc1c(Cn2c(C)nn3c(=O)cc(N4CCOC(C)C4)nc23)cccc1C(F)(F)F (centres unmarked) [GSK2344444],%Inh,[1]; [21],0%
same,%Inh,[2],0%
same,%Inh,[3],0%
same,%Inh,[4],15%
same,%Inh,[5],10%
same,%Inh,[6],16%
same,%Inh,[7],9%
same,%Inh,[8],0%
same,%Inh,[9],0%
same,%Inh,[10],0%
same,%Inh,[11],0%
same,%Inh,[12],18%
same,%Inh,[13],16%
same,%Inh,[14],1%
same,%Inh,[15],0%
same,%Inh,[16],0%
same,%Inh,[17],0%
same,%Inh,[18],0%
same,%Inh,[19],0%
same,%Inh,[20],0%
COc1ccc(Nc2nccc(N3CCC(NC(=O)Nc4cc(C)ccc4C)C3)n2)cc1 (centres unmarked) [GSK1379741],%Inh,[1]; [21],7%
same,%Inh,[2],73%
same,%Inh,[3],0%
same,%Inh,[4],28%
same,%Inh,[5],0%
same,%Inh,[6],11%
same,%Inh,[7],5%
same,%Inh,[8],0%
same,%Inh,[9],23%
same,%Inh,[10],0%
same,%Inh,[11],0%
same,%Inh,[12],0%
same,%Inh,[13],0%
same,%Inh,[14],14%
same,%Inh,[15],0%
same,%Inh,[16],0%
same,%Inh,[17],0%
same,%Inh,[18],0%
same,%Inh,[19],0%
same,%Inh,[20],9%
